Source: the supplement of paper PMC6555819

Tests used:
Assay in all cases: PBM binding z-score (relative to random genomic background probes); higher = stronger binding; sequences stand for … in GC…GCGATTGACAGCGTAGAATGAAGG
[1] = tested on: FXR:RXRa (NR concentration 270 nM, RXRa partner concentration 90 nM)
In short: (§1)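 On custom Agilent 4×180K arrays, double-stranded probes with 34-nt variable regions carried direct-repeat seeds, single-nucleotide variants, half-site ablations or random human genomic background. Ligand-free nuclear receptor dimers were applied for 1 h, and binding was read with antibodies against each partner (one per run). Binding z-scores come from regression-normalized fluorescence, with the random background probes as reference.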

[2] = tested on: LXRa:RXRa (NR concentration 270 nM, RXRa partner concentration 90 nM)
In short: as §1

[3] = tested on: LXRa homodimer (NR concentration 270 nM)
In short: as §1

[4] = tested on: LXRb:RXRa (NR concentration 270 nM, RXRa partner concentration 90 nM)
In short: as §1

[5] = tested on: LXRb homodimer (NR concentration 270 nM)
In short: as §1

[6] = tested on: PPARa:RXRa (NR concentration 270 nM, RXRa partner concentration 90 nM)
In short: as §1

[7] = tested on: PPARg:RXRa (NR concentration 180 nM, RXRa partner concentration 90 nM)
In short: as §1

[8] = tested on: PPARg:RXRa 270nM:90nM, anti-RXR (NR concentration 270 nM, RXRa partner concentration 90 nM)
In short: as §1

[9] = tested on: PPARg:RXRa 30nM:10nM, anti-RXR (NR concentration 30 nM, RXRa partner concentration 10 nM)
In short: as §1

[10] = tested on: PPARg:RXRa 90nM:30nM, anti-RXR (NR concentration 90 nM, RXRa partner concentration 30 nM)
In short: as §1

[11] = tested on: PPARg:RXRa DBDmut IVT, anti-RXR (DBD mutation: RXRa K156A/R161A, NR concentration 270 nM, RXRa partner concentration 90 nM)
In short: as §1

[12] = tested on: PPARg:RXRa IVT, anti-PPARg (NR concentration 270 nM, RXRa partner concentration 90 nM)
In short: as §1

[13] = tested on: PPARg DBDmut:RXRa IVT, anti-PPARg (DBD mutation: PPARg1 K132A/R137A, NR concentration 270 nM, RXRa partner concentration 90 nM)
In short: as §1

[14] = tested on: PPARg DBDmut IVT, anti-PPARg (DBD mutation: PPARg1 K132A/R137A, NR concentration 270 nM)
In short: as §1

[15] = tested on: PPARg homodimer (NR concentration 180 nM)
In short: as §1

[16] = tested on: PXR:RXRa (NR concentration 270 nM, RXRa partner concentration 90 nM)
In short: as §1

[17] = tested on: PXR homodimer (NR concentration 270 nM)
In short: as §1

[18] = tested on: RARa:RXR (NR concentration 270 nM, RXRa partner concentration 90 nM)
In short: as §1

[19] = tested on: RARa homodimer (NR concentration 270 nM)
In short: as §1

[20] = tested on: RARb:RXRa (NR concentration 270 nM, RXRa partner concentration 90 nM)
In short: as §1

Row | Sequence | PBM binding z-score [1] | PBM binding z-score [2] | PBM binding z-score [3] | PBM binding z-score [4] | PBM binding z-score [5] | PBM binding z-score [6] | PBM binding z-score [7] | PBM binding z-score [8] | PBM binding z-score [9] | PBM binding z-score [10] | PBM binding z-score [11] | PBM binding z-score [12] | PBM binding z-score [13] | PBM binding z-score [14] | PBM binding z-score [15] | PBM binding z-score [16] | PBM binding z-score [17] | PBM binding z-score [18] | PBM binding z-score [19] | PBM binding z-score [20]
1 | TGAATGAGGTTATAAGATCAGGTAACGTTGCAAA | 1.34 | 1.33 | -0.261 | 1.28 | 0.248 | 2.76 | 1.42 | 1.99 | 1.02 | 1.46 | 1.19 | 1.74 | 0.858 | 0.555 | 0.252 | 0.996 | 0.0498 | 1.59 | 0.49 | 1.12
2 | GCTATTAGTGGAAAGGGCAACCGAATGATTCTCG | 0.118 | 0.287 | -0.215 | 0.268 | -0.406 | 1.68 | 1.88 | 3.6 | 1.97 | 3.34 | 0.437 | 0.575 | 0.104 | -0.457 | 0.772 | 0.478 | -0.0365 | 0.745 | 0.726 | 1.93
3 | GCGACTGGCGCAAAGCAGGTTACCATAAGGTTGG | -0.457 | -0.431 | -0.662 | -0.683 | -1.4 | -0.182 | 0.258 | -0.247 | -0.734 | -0.475 | -0.223 | -0.321 | -1.05 | -1.11 | -0.736 | -0.34 | -0.486 | -0.0579 | -0.958 | -0.386
4 | ACTAGTTGGTCAGCTGAGCTCACACACAATTCGG | -0.29 | -0.363 | -0.563 | -0.541 | -0.142 | -0.497 | 0.575 | -0.784 | -0.476 | -0.673 | 0.771 | 0.632 | 0.319 | 0.574 | -0.1 | -0.455 | -0.49 | -0.357 | -0.333 | 0.363
5 | CCTCGGAGGACATAAGGTCAGAGCTGTCCGCTTT | 2.39 | 2.6 | 0.959 | 1.75 | -0.328 | 2.45 | 0.338 | 0.85 | -0.243 | 0.319 | 0.213 | 0.303 | -1 | -1.59 | 1.72 | 2.42 | -0.0342 | 3.08 | 0.792 | 3.4
6 | CAGCCTAGGTCAGGGCCAGTTTAGGAGGAACGTT | 2.04 | 1.26 | -0.426 | 0.837 | -1.02 | 2.13 | 0.55 | 0.962 | -0.489 | 0.124 | 1.5 | 1.79 | -1.02 | -1.5 | 0.437 | 1.03 | -0.16 | 1.32 | -0.133 | 3.41
7 | TAGACTAGGTCATTGGGCCAGTATAGTACGCATC | 3.51 | 2.61 | 0.548 | 1.56 | 0.785 | 3.89 | 5.62 | 5.24 | 2.45 | 4.58 | 5.72 | 6.51 | 1.28 | 0.786 | 1.15 | 1.2 | 0.294 | 1.65 | 0.657 | 3.45
8 | ACTTACGGGACAACGAGGTTATAGCACGCGTATA | 0.442 | 0.645 | 0.447 | 0.958 | 0.473 | 1.08 | 1.01 | 0.442 | 0.295 | 0.32 | 0.742 | 0.83 | 0.547 | 1 | 0.641 | 0.83 | 0.728 | 0.933 | 0.919 | 1.03
9 | ATCTCTTGGTAAAAGTTCAGTGAATCCCGAGGAT | 0.493 | 1.23 | 1.42 | 0.868 | 1.09 | 1.58 | 1.87 | 4.15 | 1.88 | 3.88 | -0.122 | 0.894 | 0.627 | 0.652 | 1.46 | 1.83 | 1.58 | 1.1 | 1.12 | 2.37
10 | TCATATAGGTAGTACAGGTGAAAGTCGGCATCTA | 1.11 | 1.01 | 0.38 | 0.84 | 0.0864 | 1.2 | 0.65 | 2.23 | 3.57 | 3.13 | 2.26 | 1.52 | 1.27 | 1.09 | 1.08 | 0.715 | 0.204 | 1.16 | 1.16 | 0.562
11 | CCTACTGGGCCAAAAAGCTCATTGATGCCGATAA | -0.506 | -0.69 | -0.717 | -0.724 | -1.22 | -0.251 | 0.473 | 1.24 | -0.429 | 0.564 | 3.38 | 2.11 | -0.849 | -0.936 | -0.703 | -0.847 | -0.417 | -1.01 | -0.487 | -0.356
12 | CAAACTAGGTCACGAACGGTCAAAGTCGAATGAC | 5.85 | 7.42 | 4.34 | 5.78 | 1.18 | 5.62 | 9.57 | 8.01 | 5.99 | 7.93 | 8.77 | 9.13 | 8.12 | 6.44 | 4.03 | 3.71 | 0.663 | 4.05 | 2.03 | 4.7
13 | TCATATGGGTAAAAGGTGAAAGTCGGTGTGGTAA | 1.33 | 1.38 | -0.164 | 1.62 | -0.571 | 4.91 | 8.23 | 7.44 | 7.67 | 8.21 | 4.48 | 4.52 | 0.558 | 0.338 | 1.03 | 1.61 | -0.132 | 2.3 | 0.788 | 1.85
14 | TCTCGGAGGACACGAAGGTCAGAGCATTCCAGAG | 1.29 | 0.948 | 0.206 | 0.97 | -0.998 | 1.88 | 0.742 | 1.63 | 2.05 | 1.74 | 1.39 | 1.39 | -0.898 | -1.01 | 0.93 | 1.74 | 0.89 | 1.61 | 0.282 | 3.07
15 | AGAACGAGGGCACGCTGAGTTGCTAGCAGAGTAG | 0.473 | 0.348 | -0.756 | -0.279 | -1.02 | 2.05 | 1.85 | 1.6 | 0.179 | 0.707 | 4.16 | 3.97 | -0.0983 | -0.499 | -0.0627 | 0.539 | -0.605 | 0.617 | -0.905 | 2.43
